The whole screen tested about 87,000 compounds, of which about 360 (0.41%) were called active. Only a selection was taken, and actives are over-represented in it overall. A number with no mark means an inactive call. Rule as the data show it: active = cytotoxicity above about 50%; inactive = the rest.
Assay: cytotoxicity in HT1080 fibrosarcoma cells, cell-based, fluorescence readout (AID 620);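 also: cells exposed to compound overnight then 4 h with Alamar Blue; 0% = vehicle DMSO and 100% = killing control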
Settings: HT1080 viability, at 10 µM, hits give high values

| Compound | cytotoxicity |
| --- | --- |
| Cn1c(=O)c2c(nc(NCCc3ccccc3)n2Cc2ccc(F)cc2)n(C)c1=O | 0.4% |
| CC(C(=O)OCc1nnc(-c2ccccc2)o1)N1C(=O)c2ccccc2C1=O (stereo unspecified) | 4.5% |
| Cc1nnc(SCCn2c(N3CCN(C)CC3)nc3c2c(=O)[nH]c(=O)n3C)s1 | -10.1% |
| C/C=C(\CS(=O)(=O)c1ccccc1)S(=O)(=O)c1ccccc1 | -9.9% |
| Cc1ccccc1NCC(=O)N/N=C/C(Br)=C/c1ccccc1 | -17.1% |
| COC(=O)C1=[N+]([O-])OC(C(=O)OC)C1c1c[nH]c2ccccc12 (stereo unspecified) | 41.5% |
| COc1ccc(NC(=O)Nc2ncccc2C)cc1 | 0.5% |
| Cc1cnc(C(=O)Nc2ccc(F)cc2)cn1 | -11.7% |
| CCn1c(SCC(=O)Nc2ccccc2)nc2c1c(=O)n(C)c(=O)n2C | -1.6% |
| CC(CN1c2ccccc2Sc2ccccc21)N(C)C (stereo unspecified) | 11.7% |
| Cc1cccnc1Nc1nc(-c2ccc(O)c(O)c2)cs1 | 9.2% |
| Cc1cc(C(=O)NCCCN2CCN(C3CCCCC3)CC2)n(-c2ccccc2)n1 | 13.2% |
| COc1ccc(C(=O)Nc2nnc(C(F)(F)F)s2)cc1 | 66.8% (active) |
| C=CCOn1c(C)c(C(C)=O)c2c3nonc3ccc21 | 2.2% |
| CCOc1ccccc1NS(=O)(=O)c1cccs1 | 56.5% (active) |
| Cc1cc(C)nc(N2CCN(c3nc(C)nc4c3oc3ccccc34)CC2)n1 | -3.6% |
| COc1ccc(-c2cc(C(F)(F)F)n3nc(C)cc3n2)cc1 | -1.8% |
| COc1cccc(Oc2cn[nH]c2-c2ccc(O)cc2O)c1 | 55.2% (active) |
| COc1ccc(OC)c(C2CC(=O)c3c([nH]c(C(=O)OC(C)C)c3C)C2)c1 (stereo unspecified) | 10.6% |
| Cc1ccc(C2C(C#N)=C(N)Oc3n[nH]c(C)c32)cc1 (stereo unspecified) | 1.3% |
| CCc1ccc(NC(=O)CCn2ccnc2C)cc1 | -7% |
| CCOc1cc(C(c2c(C)[nH][nH]c2=O)c2c(C)[nH][nH]c2=O)ccc1OS(=O)(=O)c1ccc(C)cc1 | -4.6% |
| CCSc1nnc(NC(=O)c2ccc3c(c2)OCO3)s1 | 55.2% (active) |
| COc1ccc(OC)c(NS(=O)(=O)c2ccc3c(c2)n(C)c(=O)n3C)c1 | -7.2% |
| COC(=O)Nc1nc2ccc(C(=O)c3ccccc3)cc2[nH]1 | 61.1% (active) |
| COC(=O)C(Cc1cnc(Cl)s1)(C(=O)OC)c1ccc([N+](=O)[O-])cc1[N+](=O)[O-] | -2% |

| Compound | cytotoxicity |
| --- | --- |
| Cc1cc(C)n(-c2nnc(C)n2/N=C/c2cc(Br)ccc2OCc2ccccc2)n1 | 5.9% |
| CC[C@]1(O)CC2CN(CCc3c([nH]c4ccccc34)[C@@](C(=O)OC)(c3cc4c(cc3OC)N(C=O)[C@H]3[C@@](O)(C(=O)OC)[C@H](OC(C)=O)[C@]5(CC)C=CCN6CC[C@]43[C@@H]65)C2)C1 (stereo partly specified) | 65.8% (active) |
| C=CCn1c(NC)cc(=O)n(C)c1=O | 9.8% |
| CCN1C(=O)/C(=C\N2CCCc3ccccc32)SC1=S | 52.5% (active) |
| CN(C)c1ccc(C(=O)c2ccc(O)cc2O)cc1 | 3.6% |
| Cc1ccnc(NC(=O)c2cc(-n3cnnc3)ccc2Cl)c1 | 12.1% |
| CC(=C/c1ccccc1)/C=N/NC(=O)c1cnccn1 | -7.1% |
| CCCC(=O)c1c(NC(C)C)cc(C)oc1=O | -2.5% |
| O=C(c1ccccc1F)N1CCN(c2cccc(C(F)(F)F)c2)CC1 | -6.8% |
| COCCNC(=O)COC(=O)/C=C/c1c(C)nn(Cc2ccc(Cl)cc2Cl)c1Cl | 5.2% |
| COC(F)(C(=O)Nc1ccc2c(c1)C(=O)NC2=O)C(F)(F)F (stereo unspecified) | 0.1% |
| Cc1ccc(NC(=O)c2nnn(CC(=O)Nc3ccccc3)c2N)cc1C | -2.3% |
| CCOC(=O)c1[nH]c(C)c(C(=O)Nc2ccc(F)cc2)c1C | -9.3% |
| Cn1c2ccccc2c2cc(C(=O)O)ccc21 | 6.9% |
| CCOC(=O)N1CCN(C(=O)c2ccc3c(c2)sc2nc(-c4ccccc4)cn23)CC1 | 0.3% |
| O=C(CN1C(=O)NC(Cc2ccccc2)C1=O)Nc1ccccc1 (stereo unspecified) | -3.1% |
| COc1ccc(CS(=O)(=O)/C(Cl)=C(/Cl)C(=O)Nc2ccc(OC)nc2)cc1 | 63.1% (active) |
| CC(C)c1cc(Nc2cccc(O)c2)cc(C(C)C)c1O | 2% |
| CCOc1ccc(/C=C2/SC(=S)N(n3c(C)ccc3C)C2=O)cc1 | -16.1% |
| CCOc1ccc(C(=O)Cc2ccc3oc(C(=O)O)cc3c2)c(O)c1 | -8.8% |
| O=C(O)c1cccc(CN2C(=O)CSC2=O)c1 | 3.1% |
| COc1ccc(N(CC(=O)Nc2cc(C)ccc2OC)S(=O)(=O)c2c(C)noc2C)cc1 | -2.6% |
| COc1ccc(OC)c(S(=O)(=O)n2nc(-c3ccccc3)cc2N)c1 | -6.1% |
| CC(C)(C)c1ccc(Oc2cccc(C3CC(=O)C(C4NCCc5ccccc54)C(=O)C3n3cncn3)c2)cc1 (stereo unspecified) | -1.9% |
| CCn1ncc(C2=NOC(C(=O)NCc3ccccc3)C2)c1C (stereo unspecified) | 53.9% (active) |
| Cc1cc(N2CCCC2=O)cc(C)c1S(=O)(=O)NCCOc1ccccc1 | 0.6% |

| Compound | cytotoxicity |
| --- | --- |
| CN1CCN(CCCN2c3ccccc3Sc3ccc(C(F)(F)F)cc32)CC1 | 7.7% |
| CCOc1cc(S(=O)(=O)N2CCC(Cc3ccccc3)CC2)c(OCC)cc1-n1cnnn1 | -6.4% |
| COc1ccc(OC)c(NC(=O)c2[nH]c(C)c(C(C)=O)c2C)c1 | 11.3% |
| Cc1c(C(=O)Nc2nnc(C(F)(F)F)s2)oc2ccccc12 | 82.5% (active) |
| C=C(C)CSc1nc(C)c(Cc2ccccc2)c(=O)[nH]1 | -0.4% |
| COc1ccccc1C(=O)N1CCN(c2cccc(Cl)c2)CC1 | 53% (active) |
| Cc1ccc(Oc2ccc(S(=O)(=O)N3CCOCC3)cc2C(N)=O)c(-n2nc3ccccc3n2)c1 | 53.4% (active) |
| O=C(CSc1nc2c(c(=O)n1-c1ccc(Cl)cc1)SCC2)N1CCCC1 | -1.5% |
| CCOC(=O)c1ccc2ncc(C(=O)OCC)c(NCc3ccco3)c2c1 | 1.9% |
| COc1ccc(CC(=O)N2CCCc3ccccc32)cc1 | -11% |
| Cc1[nH]nc2c1C(C(C)C)C(C#N)=C(N)O2 (stereo unspecified) | 11.3% |
| CC(=O)N1C(=O)C2(C(C#N)=C(N)Oc3n[nH]c(-c4ccccn4)c32)c2ccccc21 (stereo unspecified) | 6.9% |
| Cc1ccc2c(c1)c1c3n2CCN(C(=O)Cn2c(-c4ccccc4)noc2=O)C3CCC1 (stereo unspecified) | 4.8% |
| COc1ccc2c(c1)c(=O)oc1cc(OCC(=O)N3CCCC(C)C3)ccc12 (stereo unspecified) | -1.8% |
| O=C(NCC(c1cccnc1)N1CCN(c2ccccc2F)CC1)c1ccccc1 (stereo unspecified) | -1.1% |
| CCOC(=O)c1c(NC(=O)CSc2nnc(-c3ccccc3C)n2C)sc(C(C)=O)c1C | -23.9% |
| O=C(Nc1ccccc1N1CCN(C(=O)c2ccc(Cl)cc2)CC1)c1cc2ccccc2o1 | 1.6% |
| Cn1cnc([N+](=O)[O-])c1NC(C)(C)C | 8.7% |
| CCCCOc1ccc(C(=O)N2CC(C)OC(C)C2)cc1 (stereo unspecified) | -6.4% |
| CC1=C/C(=N\OS(=O)(=O)c2ccccc2)C=CC1=O | 35.8% |
| COC(=O)c1ccccc1NC(=O)Cn1c(-c2nonc2N)nc2ccccc21 | 32% |
| CCCCc1ccc(-c2nc(N)n[nH]2)cc1 | 5.5% |
| O=C(OCC(=O)N1CCc2ccccc21)c1cccnc1Cl | -2.9% |
| COc1ccc(C(=O)SC2=NCCS2)cc1 | -11.1% |
| Cc1cc(C(=O)CSc2nnc(-c3ccccc3F)o2)c(C)n1Cc1cccs1 | -6.5% |
| COc1ccccc1NC(=O)Cn1nc(C(F)(F)F)c2c1CCCC2 | -0.3% |

| Compound | cytotoxicity |
| --- | --- |
| Cc1cccc2cc3c(N)c(C(=O)N4CCOCC4)sc3nc12 | 59% (active) |
| COc1ccc(C(=O)C(CN2CCOCC2)c2ccccc2)cc1 (stereo unspecified) | 27% |
| Cc1cc(F)c(F)c(C(=O)N2CCN(C)CC2)c1Cl | 6.8% |
| Fc1ccc(-c2nnc(CN3CCN(c4ncc(C(F)(F)F)cc4Cl)CC3)o2)cc1 | -2.5% |
| Cc1c(C(=O)OC2CCCC2)[nH]c2c1C(=O)CC(c1ccco1)C2 (stereo unspecified) | 64.9% (active) |
| COc1ccc(CCNc2nnc(Sc3nnnn3-c3ccccc3)s2)cc1OC | 57.2% (active) |
| CC(=O)N1CCc2cc(C(=O)CN3CCCCC3)ccc21 | -6.3% |
| O=C(NCc1cccs1)C1CC(c2ccccc2O)=NO1 (stereo unspecified) | -1.4% |
| c1ccc(CCn2c(C3CC3)nc3ccccc32)cc1 | -16.9% |
| O=C(O)C1CC=C(Cl)CC1C(=O)NCC1OCCc2ccccc21 (stereo unspecified) | 22.3% |
| O=C(C(NS(=O)(=O)c1cccs1)c1ccccc1)N1CCN(c2ccccc2F)CC1 (stereo unspecified) | 1.9% |
| O=C(CN1CCN(c2ccccn2)CC1)N1c2ccccc2Sc2ccc(C(F)(F)F)cc21 | 6.6% |
| CCCCN(C)Cc1c(O)ccc2c(-c3ccccc3)cc(=O)oc12 | 11.9% |
| CN(C)CCCNC(CC(=O)Nc1ccc(Cl)cc1)C(=O)O (stereo unspecified) | -0.1% |
| COc1ccc(S(=O)(=O)Cc2ccc(C(=O)N3CCN(c4cccc(C)c4)C(C)C3)o2)cc1 (stereo unspecified) | 52.2% (active) |
| Clc1cccc(-c2nnc(SC/C=C/c3ccccc3)n2Cc2ccco2)c1 | -0.5% |
| CC(C)NC(=O)c1ccccc1-c1nc(-c2ccccc2Cl)no1 | 50.9% (active) |
| CCCCCOc1ccc(C(=O)C(c2ccccc2)N2CCOCC2)cc1 (stereo unspecified) | -2% |
| O=C(Nc1ccc(CN2CCOCC2)cc1)c1cc2ccccc2o1 | 8.9% |
| CCOc1ccc(N(CC(=O)NC(C)(C)C)S(=O)(=O)c2c(C)noc2C)cc1 | -10.4% |
| COC(=O)c1ccccc1S(=O)(=O)Nc1ccc(OC)nc1 | 13% |
| COc1ccc(C2=NOC(C(=O)NCc3ccco3)C2)cc1OC (stereo unspecified) | 46.5% |
| COc1ccccc1-n1cnc2cc(NCc3ccco3)ccc21 | 59.5% (active) |
